Over roughly 33,000 sequences, “E-score (-0.5 to 0.5)” has its median near -0.036; the highest 2% begin near 0.37. The sample holds the highest values, similar sequences and a random draw of the others, so the mix is not that of the screen.

For this assay, the target named is T1, Yer064c (UniProt P40041).
T1 sequence: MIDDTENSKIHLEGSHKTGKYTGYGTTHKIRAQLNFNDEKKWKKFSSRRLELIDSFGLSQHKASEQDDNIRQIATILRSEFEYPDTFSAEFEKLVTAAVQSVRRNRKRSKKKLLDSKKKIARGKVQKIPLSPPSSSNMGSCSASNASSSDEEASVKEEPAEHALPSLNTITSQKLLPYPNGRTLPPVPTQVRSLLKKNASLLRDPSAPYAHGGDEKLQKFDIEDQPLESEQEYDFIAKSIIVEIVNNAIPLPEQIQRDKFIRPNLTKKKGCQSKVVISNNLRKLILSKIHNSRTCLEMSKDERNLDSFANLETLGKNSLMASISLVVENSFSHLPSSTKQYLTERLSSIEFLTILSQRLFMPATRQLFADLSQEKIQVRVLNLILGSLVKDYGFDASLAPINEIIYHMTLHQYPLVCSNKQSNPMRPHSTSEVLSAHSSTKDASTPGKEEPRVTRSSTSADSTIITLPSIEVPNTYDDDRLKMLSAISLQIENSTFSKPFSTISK
Nature of the assay: PBM E-score (8-mer binding enrichment) (E-score (-0.5 to 0.5)); higher = stronger / more preferred TF binding. To be noted: protein concentration: 200 nM; construct: GST-full length. A digest of the protocol:
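Bound GST-tagged yeast transcription factors, applied at about 100-200 nM to double-stranded universal all-10-mer Agilent arrays, were detected with fluorescent anti-GST. Scans were normalised with masliner. A modified Wilcoxon-Mann-Whitney statistic, the E-score, was assigned to each ungapped eight-base word pooled with its reverse complement by the Universal PBM Analysis Suite.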
TACCTGGA: the “PBM E-score” value was 0.0309.

With GTTTTGGA, the “PBM E-score” value was 0.197.

Regarding CAGACTCC, the “PBM E-score” value was 0.187.

With TAGCCATA, the “PBM E-score” value was 0.28.

Turning to CGTCAGGA, the “PBM E-score” value was -0.0376.

Take CTAATCAA: the “PBM E-score” value was 0.264.

As to CCCGAGTC, the “PBM E-score” value is 0.329.

In the case of ACCTGGAG, the “PBM E-score” value came to 0.0449.

As for ACGTCACT, the “PBM E-score” value was -0.0404.

For the sequence ACTCCACG, the “PBM E-score” value was 0.0785.

On to ATTCATCG, for which the “PBM E-score” value is 0.205.

For the sequence CGACTACA, the “PBM E-score” value is 0.351.

In the case of GGTGACTA, the “PBM E-score” value is 0.486.

As to AATAGAAA, the “PBM E-score” value is -0.119.

Regarding AGTTTTGC, the “PBM E-score” value was 0.0632.

In the case of CTCTGGTC, the “PBM E-score” value is -0.00298.

With AGTCGTGG, the “PBM E-score” value was determined as 0.373.

Turning to GAAGATCA, the “PBM E-score” value turned out to be 0.02.

Turning to CCGCAAGC, the “PBM E-score” value was -0.268.

For CCAGAAAG, the “PBM E-score” value was 0.0675.

Take GACTCATC: the “PBM E-score” value was determined as 0.478.

Turning to ATTCACTG, the “PBM E-score” value was 0.138.

As to GACTAGGC, the “PBM E-score” value worked out at 0.297.

As for AAGTCAGA, the “PBM E-score” value was 0.341.

As to AATACCAG, the “PBM E-score” value turned out to be -0.0862.

On to ACTAGTCT, for which the “PBM E-score” value is 0.345.

For the sequence ACTCACTG, the “PBM E-score” value amounted to 0.374.

In the case of CTGCTAAA, the “PBM E-score” value was -0.141.

Turning to CGAGTCGA, the “PBM E-score” value is 0.271.

As to AACAACAT, the “PBM E-score” value was -0.0999.

As for TAATCACA, the “PBM E-score” value turned out to be 0.419.

On to AATGAGTA, for which the “PBM E-score” value was found to be 0.389.

Consider GTTATGGA, for which the “PBM E-score” value is -0.119.

For CGTGATCC, the “PBM E-score” value was -0.251.

For AAAGACAT, the “PBM E-score” value was -0.156.

Take AATTGACC: the “PBM E-score” value stood at -0.0998.

For CATGAGTC, the “PBM E-score” value turned out to be 0.481.

As to ATCAGTCG, the “PBM E-score” value was found to be 0.296.

In the case of CCTAATCG, the “PBM E-score” value came to 0.0953.

Consider CGGTAGAG, for which the “PBM E-score” value is -0.118.

On to CATGAATG, for which the “PBM E-score” value was 0.197.

As to AATACGCT, the “PBM E-score” value is -0.136.

As for AACTCTCA, the “PBM E-score” value was determined as 0.0457.

Turning to AGCGCCGA, the “PBM E-score” value amounted to -0.00218.

Take CGTCATAG: the “PBM E-score” value was -0.0141.

For AGGTGAGC, the “PBM E-score” value was -0.00638.

For the sequence GACTCTAC, the “PBM E-score” value is 0.38.

For the sequence TGCCCCAA, the “PBM E-score” value was found to be 0.0126.

With AATCTTCT, the “PBM E-score” value amounted to 0.201.

As to ATCAGGGG, the “PBM E-score” value is -0.00776.

For the sequence AAATGAAG, the “PBM E-score” value was found to be 0.0192.

On to ATTAAGGA, for which the “PBM E-score” value was 0.176.

Take CGTCTTTC: the “PBM E-score” value turned out to be -0.108.

With CGACTCCC, the “PBM E-score” value is 0.404.

Turning to AGGCGACC, the “PBM E-score” value is -0.191.

As for CGGCTACA, the “PBM E-score” value turned out to be -0.00254.

As for CAGGCGGC, the “PBM E-score” value was 0.0353.

For the sequence ATTGAGTC, the “PBM E-score” value was found to be 0.479.

As for ATGGGGAC, the “PBM E-score” value stood at -0.14.

With CTGTCACA, the “PBM E-score” value is 0.16.

Regarding CCTGACGA, the “PBM E-score” value was 0.115.

AATCATAC: the “PBM E-score” value was found to be 0.451.

Turning to GCTATGAC, the “PBM E-score” value was 0.307.

Turning to TCGGATCA, the “PBM E-score” value was -0.0516.

GAGGCCAC: the “PBM E-score” value was -0.319.

For GATTCAGA, the “PBM E-score” value came out at 0.389.

Consider GAGGTGAC, for which the “PBM E-score” value was 0.224.

Consider CAAAGCCG, for which the “PBM E-score” value amounted to -0.176.

For GGAACTTA, the “PBM E-score” value is -0.0956.

As for ATCACATC, the “PBM E-score” value worked out at 0.143.

Turning to AGCAACTG, the “PBM E-score” value is -0.155.

As to CTTAGGCC, the “PBM E-score” value was -0.115.

Take AATGTGAC: the “PBM E-score” value was 0.203.

AATCATGT: the “PBM E-score” value is 0.453.

For the sequence GGATTAAA, the “PBM E-score” value is 0.205.

AATTCACC: the “PBM E-score” value is -0.0422.

Regarding ATTGGGTA, the “PBM E-score” value came to -0.138.

As to ATTGACTC, the “PBM E-score” value was determined as 0.445.

Consider AGAGAACT, for which the “PBM E-score” value turned out to be -0.0782.

In the case of AATGATGA, the “PBM E-score” value is 0.289.

Take ACTCATCA: the “PBM E-score” value came out at 0.412.

AGTACACA: the “PBM E-score” value was 0.239.

ATGAGTTG: the “PBM E-score” value was 0.194.

As to GAAGACGC, the “PBM E-score” value was -0.193.

As to GAGTCAAC, the “PBM E-score” value turned out to be 0.474.

On to AGTCATAA, for which the “PBM E-score” value was determined as 0.476.

The values are drawn from the supplement of paper PMC3334620.
